Source: PubChem BioAssay AID1626 (SRMLSC, 2009)
“And” between values parts separate entries of the source, which are not always exact repeats. Equal values may be shown once. The whole screen tested about 220,000 compounds, of which about 2,000 (0.91%) were called active. Roughly 2% stayed inconclusive and do not appear here. Only a sample is shown. Results with a measured potency or affinity are listed apart. Unmarked numbers belong to inactive results. Rule as the data show it: inconclusive = inhibition above about 80% without an active follow-up result; inactive = below that; test concentration not stated here.

Assay: M. tuberculosis H37Rv growth inhibitors, H37Rv strain (AID 1626);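 also: bacteria incubated seven days before Alamar blue readout; 0% = bacteria only wells and 100% = bacteria with antibiotic wells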
Conditions: active compounds read high, concentration not given here

Row | Compound | inhibition
1 | Cc1nnsc1C(=O)N(Cc1ccccc1)C(C)C | -4.27%
2 | Cc1ccc(CNC(=O)C2CC(c3cccc(F)c3)=NO2)cc1 (stereo unspecified) | 9.15%
3 | OC(C#CCN1CCOCC1)(c1ccccc1)C1CCCC1 (stereo unspecified) | 2.94%
4 | Cc1cc(C)nc(SCc2nnc(SCC(=O)OC3CCCCC3)o2)n1 | 48.1%
5 | O=C(CSc1nnc(COc2ccccc2Cl)o1)NC(=O)NC1CCCC1 | 5.08%
6 | Cc1ccc(C(=O)CSc2nnc(COc3cccc(C)c3)o2)cc1 | -2.67%
7 | Cc1ccc(C(=O)CSc2nnc(COc3cc(C)cc(C)c3)o2)cc1 | -3.69%
8 | CCOC(=O)CSc1nnc(COc2cccc(C)c2)o1 | -4.7%
9 | CC1CCCCC1NC(=O)CSc1nnc(COc2ccccc2Cl)o1 (stereo unspecified) | -2.14%
10 | CCn1cc(C(=O)OCC(=O)Nc2c(C)cccc2C)c(=O)c2ccc(C)nc21 | 0.89%
11 | Cc1ccccc1CSCCNC(=O)CCSc1ccccc1 | -2.07%
12 | CCOC(=O)c1ccc(NC(=O)CSc2nnc(COc3ccccc3OC)n2CC)cc1 | 6.35%
13 | CCc1cccc(CC)c1NC(=O)c1ccccc1CCc1ccccc1 | 2.03%
14 | COC(c1ccccc1)c1nnc(CCC(=O)N(C)CCc2ccccc2)o1 (stereo unspecified) | -1.5%
15 | O=C(CCn1cnc2ccccc2c1=O)Nc1nc(-c2ccc(Br)cc2)cs1 | -1.09%
16 | COc1ccc(/C=C2/N=C(SCC(=O)Nc3cc(C)on3)N(c3ccccc3)C2=O)cc1 | 2.4%
17 | C=CCn1c(CNC(=O)c2ccccc2C)nnc1SCC(=O)NC1CCCC1 | -7.41%
18 | CN1CCN(CCCN2c3ccccc3Sc3ccc(Cl)cc32)CC1 | -5.97% and 68.2% and 79.9%
19 | CN1CCN(C2=Cc3ccccc3Sc3cc(F)ccc32)CC1 | 2.61%
20 | CN1CCN(C2=Cc3ccccc3Sc3cc(F)c(F)cc32)CC1 | 11.1%
21 | CN1CCN(c2ccc(F)cc2N)CC1 | 0.4%

Row | Compound | inhibition
22 | CCc1ccc(CCC(=O)Nc2nnc(CC)s2)o1 | 7.07%
23 | COc1ccc(CNc2nc3nc(C)c(Cl)c(C)n3n2)cc1 | -2.45%
24 | O=S(=O)(c1ccc2c(c1)OCCCO2)N1CCNCC1 | -0.23%
25 | O=C(c1ccc2c(c1)OCCO2)N1CCCC(CNS(=O)(=O)c2cccs2)C1 (stereo unspecified) | 4.35%
26 | Cc1[nH]c2ccccc2c1SCCNC(=O)c1ccc(Br)o1 | -0.07%
27 | CCC(=O)Nc1cccc(NC(=O)c2ccc(C)c([N+](=O)[O-])c2)c1 | 15.4%
28 | CN(C)CCNC(=O)c1cc2ccccc2oc1=O | 2.99%
29 | CC(=O)OCCNC(=O)c1cc2ccccc2oc1=O | -6.56%
30 | CCC1(CC)C(=O)N(C)C(=O)NC1=Nc1ccc(OC)cc1 | -7.12%
31 | O=S(=O)(Nc1nccs1)c1ccc(F)cc1 | -3.51%
32 | NS(=O)(=O)c1ccc(N=C2C(=O)Nc3ccccc32)cc1 | -2.66%
33 | O=[N+]([O-])c1ccccc1S(=O)(=O)NCc1ccco1 | 9.2%
34 | Cc1ccc2cc(CN(CC3CCCO3)C(=S)NCc3ccco3)c(=O)[nH]c2c1 (stereo unspecified) | 1.74%
35 | CC1=CC(=O)N(c2cccc(C(F)(F)F)c2)C1c1ccc(Cl)cc1 (stereo unspecified) | 5.08%
36 | Cc1nc([N+](=O)[O-])c(Br)n1CC(=O)c1ccccc1 | 37%
37 | Cc1nc([N+](=O)[O-])c(Br)n1Cc1ccccc1 | 28.8%
38 | Cc1nc([N+](=O)[O-])c(Br)n1CC(=O)c1ccc(F)cc1 | 52.5%
39 | Cc1nc([N+](=O)[O-])c(Br)n1CC(=O)c1ccc(Br)cc1 | 18.9%
40 | CCN(c1ccccc1)S(=O)(=O)c1ccc(Cl)c(NC(=O)CSc2nncs2)c1 | 6.07%
41 | CCCCCCCCc1nc(SCC(C)=O)n[nH]1 | 8.52%
42 | O=C(CS(=O)(=O)c1cccc(Cl)c1)Nc1ccccc1Cl | -9.41%

Row | Compound | inhibition
43 | CC(C)(C)c1cnnn1-c1ccc(/C=N/Nc2ccc([N+](=O)[O-])cc2)cc1 | -0.06%
44 | O=C(NCCN1CCN(c2ccccc2)CC1)c1cccn2c(=O)c3cc(Cl)ccc3nc12 | 8.3%
45 | Cc1ccc(O)c(N=Cc2sc3ccccc3c2Cl)c1 | 11.1%
46 | O=[N+]([O-])c1ccc(O)c(N=Cc2sc3ccccc3c2O)c1 | 5.55%
47 | CCCc1ccc(NS(=O)(=O)c2c(C)oc(C)c2C(=O)OC)cc1 | 3.72%
48 | CN1CCN(C(=S)c2cn(Cc3cccc(F)c3)c3ccccc23)CC1 | 2.92%
49 | COc1ccc(C)cc1S(=O)(=O)N1CCN(c2cccc(C(F)(F)F)c2)CC1 | -1.59%
50 | CC1/C(=N/O)CC(c2ccccc2)N(C)C1c1ccccc1 (stereo unspecified) | -3.61%
51 | CCC1C(c2ccccc2)N(C)C(c2ccccc2)CC1(O)c1ccccc1 (stereo unspecified) | 51.8%
52 | O=C(Nc1ccc(O)cc1C(=O)O)c1cccc(Br)c1 | 0.45%
53 | COc1cnc(-c2ccccn2)nc1Oc1ccc(Cl)cc1 | 71.9%
54 | Nc1cccnc1Oc1ccc(F)cc1F | -4.1%
55 | Fc1ccc(Oc2ncccn2)c(F)c1 | 0.19%
56 | COc1cnc(-c2ccccn2)nc1Oc1ccccc1Cl | -2.44%
57 | C#CCOCCOCCOCCNc1nc(N2CCN(C(=O)[C@H](CCC(=O)O)n3cc(C(N)[C@H](C)CC)nn3)CC2)nc(N2CCN(C(=O)[C@H](Cc3ccc(O)cc3)n3cc(C(N)[C@H](C)CC)nn3)CC2)n1 (stereo partly specified) | 0.56%
58 | Cc1ccccc1NC1=C/C(=N\S(=O)(=O)c2cccs2)c2ccccc2C1=O | 61.1%
59 | O=C1C(Nc2ccccc2)=C/C(=N/S(=O)(=O)c2cccs2)c2ccccc21 | 76.6%
60 | Cc1ccc(NC2=C/C(=N/S(=O)(=O)c3cccs3)c3ccccc3C2=O)cc1C | 0.28%
61 | Cc1cccc(NC2=C/C(=N/S(=O)(=O)c3cccs3)c3ccccc3C2=O)c1 | 1.87%
